# Test results published in PubChem BioAssay.
# Values without a mark were called inactive. For some assays here: Results with a measured potency or affinity are listed apart. Active and inactive are the calls of the source. Unless noted, the rule behind the calls is not given here.
# How the values were obtained:
# [1] = antimalarial activity against Dd2 strain (AID 2302;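 active = growth inhibition above 50% at the single 2 µM test dose, taken to imply half-maximal potency below 2 µM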;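 note: 0% = DMSO untreated growth and 100% = chloroquine plus artemisinin killed control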); conditions: P. falciparum Dd2 in RBCs, LDH growth readout, 72 h; at 2 µM; stronger effect = higher value
# [2] = human hepatoma cell viability loss – ATP luminescence, cytotoxicity control for P. falciparum antimalarial project, primary screen (AID 2303;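 active = inhibition above 50%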;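 note: 0% = DMSO wells and 100% = digitonin-killed cells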); conditions: HepG2 viability, 24-48 h, at 10 µM, stronger effect = higher value
# [3] = biological target: L-lactate dehydrogenase (Plasmodium falciparum (isolate CDC / Honduras)) (UniProt Q27743); assay: PfLDH activity inhibition – cell lysate, 3D7 strain, counter-screen for P. falciparum growth inhibition project (AID 2304);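 note: 0% = vehicle and 100% = reference inhibitor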; conditions: P. falciparum 3D7 crude extract, LDH APAD/NBT absorbance; at 2 µM; stronger effect = higher value
# [4] = inhibition of 3D7 malaria parasite growth – strain 3D7 (AID 2306);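 note: 0% = DMSO wells and 100% = chloroquine plus artemisinin control wells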; conditions: P. falciparum 3D7 erythrocytic growth, LDH absorbance, 72 h; at 2 µM; stronger effect = higher value
# [5] = biological target: Calcium-dependent protein kinase 1 (Plasmodium falciparum (isolate 3D7)) (UniProt P62344); assay: PfCDPK1 kinase inhibitors, biochemical, TCAMS library (AID 1159585; cut-off not given, nearly all actives have IC50 up to about 0.98 µM;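 note: inhibitors leave more ATP so luminescence rises with inhibition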); conditions: recombinant PfCDPK1, Kinase-Glo ATP depletion luminescence
# [6] = biological target: Plasmodium falciparum protein kinase 6 (PK6, PF3D7_1337100) (UniProt Q8IDW1); assay: PfPK6 kinase inhibitors, biochemical, TCAMS library (AID 1159586); conditions: recombinant PfPK6, Kinase-Glo ATP depletion luminescence
# [7] = biological target: Protein kinase 7 (PK7), Plasmodium falciparum 3D7 (PF3D7_0213400) (UniProt Q7YTF7); assay: inhibition of Plasmodium PK7 catalytic activity – biochemical, TCAMS antimalarial set, Kinase-Glo luminescence (AID 1159587); conditions: recombinant PfPK7, Kinase-Glo ATP depletion luminescence
# [8] = biological target: Calcium-dependent protein kinase 4 (Plasmodium falciparum (isolate 3D7)) (UniProt Q8IBS5); assay: PfCDPK4 kinase inhibitors, biochemical, TCAMS library (AID 1159588; cut-off not given, nearly all actives have IC50 up to about 0.91 µM); conditions: recombinant PfCDPK4, Kinase-Glo ATP depletion luminescence
# Chain of Calcium-dependent protein kinase 4 (Plasmodium falciparum (isolate 3D7)) (Q8IBS5 whole entry, looked up): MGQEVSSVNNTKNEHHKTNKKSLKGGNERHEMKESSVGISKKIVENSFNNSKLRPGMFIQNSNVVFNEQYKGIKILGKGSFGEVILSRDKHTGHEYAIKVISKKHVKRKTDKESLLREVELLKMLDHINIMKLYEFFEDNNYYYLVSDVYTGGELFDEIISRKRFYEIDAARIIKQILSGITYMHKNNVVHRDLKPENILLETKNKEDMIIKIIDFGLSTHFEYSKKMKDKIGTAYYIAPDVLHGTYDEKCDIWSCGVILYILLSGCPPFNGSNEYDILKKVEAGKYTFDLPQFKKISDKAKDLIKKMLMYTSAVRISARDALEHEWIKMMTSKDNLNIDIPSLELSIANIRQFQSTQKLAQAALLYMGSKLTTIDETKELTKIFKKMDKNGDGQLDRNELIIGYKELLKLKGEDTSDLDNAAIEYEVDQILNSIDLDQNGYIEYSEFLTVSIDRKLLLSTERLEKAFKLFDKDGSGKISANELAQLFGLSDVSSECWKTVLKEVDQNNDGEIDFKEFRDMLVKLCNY
# Chain of Plasmodium falciparum protein kinase 6 (PK6, PF3D7_1337100) (Q8IDW1 1-305): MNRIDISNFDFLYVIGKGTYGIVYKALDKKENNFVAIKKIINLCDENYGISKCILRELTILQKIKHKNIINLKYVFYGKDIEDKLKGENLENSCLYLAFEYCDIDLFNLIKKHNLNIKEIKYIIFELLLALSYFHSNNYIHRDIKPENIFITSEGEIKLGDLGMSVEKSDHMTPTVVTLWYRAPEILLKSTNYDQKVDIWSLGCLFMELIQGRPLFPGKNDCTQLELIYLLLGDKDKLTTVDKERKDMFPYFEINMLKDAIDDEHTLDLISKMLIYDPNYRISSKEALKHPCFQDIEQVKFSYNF
# Chain of L-lactate dehydrogenase (Plasmodium falciparum (isolate CDC / Honduras)) (Q27743 whole entry, looked up): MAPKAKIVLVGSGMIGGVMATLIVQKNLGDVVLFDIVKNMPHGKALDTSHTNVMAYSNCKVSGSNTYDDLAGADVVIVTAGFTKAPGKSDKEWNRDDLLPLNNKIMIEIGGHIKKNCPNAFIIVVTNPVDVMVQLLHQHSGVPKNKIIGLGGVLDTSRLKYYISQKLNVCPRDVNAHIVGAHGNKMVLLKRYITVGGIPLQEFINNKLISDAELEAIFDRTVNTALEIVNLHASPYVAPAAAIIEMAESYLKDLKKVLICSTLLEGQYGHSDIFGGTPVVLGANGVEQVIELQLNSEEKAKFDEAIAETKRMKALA
# Chain of Calcium-dependent protein kinase 1 (Plasmodium falciparum (isolate 3D7)) (P62344 whole entry, looked up): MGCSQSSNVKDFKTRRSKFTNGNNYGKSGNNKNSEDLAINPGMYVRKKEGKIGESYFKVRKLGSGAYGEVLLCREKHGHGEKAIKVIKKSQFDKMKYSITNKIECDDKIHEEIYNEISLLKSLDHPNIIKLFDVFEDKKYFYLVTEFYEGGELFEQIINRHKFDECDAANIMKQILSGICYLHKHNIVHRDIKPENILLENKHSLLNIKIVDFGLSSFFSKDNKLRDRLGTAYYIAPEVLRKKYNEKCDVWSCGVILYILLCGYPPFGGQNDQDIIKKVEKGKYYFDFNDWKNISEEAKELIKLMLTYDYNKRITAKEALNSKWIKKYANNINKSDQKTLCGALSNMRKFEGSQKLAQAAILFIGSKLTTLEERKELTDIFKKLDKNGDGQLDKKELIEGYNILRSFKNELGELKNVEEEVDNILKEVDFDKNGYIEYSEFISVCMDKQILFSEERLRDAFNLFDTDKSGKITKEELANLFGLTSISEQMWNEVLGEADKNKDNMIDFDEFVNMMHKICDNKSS
# Chain of Protein kinase 7 (PK7), Plasmodium falciparum 3D7 (PF3D7_0213400) (Q7YTF7 1-343): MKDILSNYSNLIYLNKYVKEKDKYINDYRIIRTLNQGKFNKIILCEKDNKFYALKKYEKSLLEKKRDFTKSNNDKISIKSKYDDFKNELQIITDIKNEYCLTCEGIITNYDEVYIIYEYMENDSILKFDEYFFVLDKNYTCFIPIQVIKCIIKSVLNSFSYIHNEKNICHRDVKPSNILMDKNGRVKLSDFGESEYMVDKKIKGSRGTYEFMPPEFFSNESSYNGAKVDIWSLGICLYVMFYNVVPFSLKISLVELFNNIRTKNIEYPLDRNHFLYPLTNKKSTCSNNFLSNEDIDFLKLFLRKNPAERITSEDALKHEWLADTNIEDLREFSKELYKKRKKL
Compound,growth inhibition [1],inhibition [2],inhibition [3] [%],growth inhibition [4],outcome [5],outcome [6],outcome [7],outcome [8]
C=C[C@]1(C)C[C@@H](OC(=O)NC(=O)CCCS(=O)(=O)c2nnc(C)s2)[C@]2(C)[C@H](C)CC[C@]3(CCC(=O)[C@H]32)[C@@H](C)[C@@H]1O,97% (active),-9%,-7,94% (active),inactive,inactive,inactive,inactive
CC(C)(C)c1cc(C(=O)N2CCN(c3cnccn3)CC2)n(Cc2ccccc2)n1,33%,-1%,-4,92% (active),inactive,inactive,inactive,inactive
Cc1ccc(CNc2cc(C(F)(F)F)nc(-c3ccc(S(C)(=O)=O)cc3)n2)cc1,72% (active),2%,-4,89% (active),inactive,inactive,inactive,inactive
CC(=NNC(=S)NCCc1ccccc1)c1ccccn1,99% (active),73% (active),8,100% (active),inactive,inactive,inactive,inactive
CCc1cc(NC2CCN(C)CC2)nc(Nc2ccc(C)cc2)n1,11%,3%,-7,95% (active),inactive,inactive,inactive,inactive
O=C(Nc1cccc(-c2csc(-c3nc4ccccc4[nH]3)c2)c1)c1ccncc1,61% (active),64% (active),-1,101% (active),inactive,inactive,inactive,inactive
CN(C)CCOc1ccc(-n2c(-c3nonc3N)nc3cncc(-c4ccc(F)cc4)c32)cc1,7%,10%,5,97% (active),inactive,inactive,inactive,inactive
CC(=O)C1=NN(c2ccc(C)cc2)C(c2cccs2)N1c1ccccc1 (stereo not given),64% (active),-4%,-4,89% (active),inactive,inactive,inactive,inactive
CCCCC1(c2ccc(F)cc2)NC(=O)N(CC(=O)c2cc(C)n(Cc3ccco3)c2C)C1=O (stereo not given),28%,6%,-3,82% (active),inactive,inactive,inactive,inactive
Cc1ccc(-n2ncc(C(=O)Nc3cc(Cl)cc(Cl)c3)c2C2CCNCC2)cc1C,77% (active),65% (active),-7,100% (active),inactive,inactive,inactive,inactive
CC(C)c1ccc(CN2CCC(CNC(=O)c3cc(-c4cccc(F)c4)cs3)C2)cc1 (stereo not given),46%,59% (active),5,100% (active),inactive,inactive,inactive,inactive
O=S(=O)(NCCN1CCCC1)c1ccc(-c2ccc(CN3Cc4ccccc4C3)cc2)s1,18%,19%,5,89% (active),inactive,inactive,inactive,inactive
COc1ccc2nccc([C@@H](O)CN3CCC(NCc4nc5c(OCc6ccccc6)cccc5[nH]4)CC3)c2c1,34%,6%,3,101% (active),inactive,inactive,inactive,inactive
CC(Oc1c(C2CCN(CCCCNC(=O)c3ccc(-c4ccc(Cl)cc4)cc3)CC2)ccc2c1CCCC2)C(N)=O (stereo not given),16%,100% (active),3,99% (active),inactive,inactive,inactive,inactive
Oc1ccc(CC2CCCN(c3nc(NCCCOc4ccccc4-c4ccccc4)nc(N4CCNCC4)n3)C2)cc1 (stereo not given),77% (active),56% (active),-4,95% (active),inactive,inactive,inactive,inactive
CCCCCCCN(Cc1ccc(OC(C)(C)C(=O)OCC)cc1)C(=O)Nc1ccccc1OC(F)(F)F,68% (active),-2%,3,95% (active),inactive,inactive,inactive,inactive
C=CCc1cccc(C)c1OCCCON1C(N)=NC(N)=NC1(C)C,95% (active),65% (active),-8,94% (active),inactive,inactive,inactive,inactive
Cc1ccc(O)c(C(=O)c2cnc3c(c2)c(-c2ccc(F)cc2)c(C#N)c(=O)n3C)c1,56% (active),17%,2,93% (active),inactive,inactive,inactive,inactive
CCOc1ccc2c(NN=Cc3ccccc3OC)cc(C)nc2c1,93% (active),11%,0,99% (active),inactive,inactive,inactive,inactive
COc1ccccc1CNC(=O)c1cc(OC)c(OC)cc1NC(=O)c1cccs1,71% (active),12%,3,88% (active),inactive,inactive,inactive,inactive

Compound,growth inhibition [1],inhibition [2],inhibition [3] [%],growth inhibition [4],outcome [5],outcome [6],outcome [7],outcome [8]
NCc1ccc(-c2ccc3c(N)nccc3c2)cc1,92% (active),28%,0,100% (active),inactive,inactive,inactive,inactive
CC[C@H](NC(=O)c1ccc(NC(=O)OC(C)(C)C)cc1)C(=O)N[C@@H](CO)C(=O)NCCCCc1ccccc1,94% (active),-6%,1,98% (active),inactive,inactive,inactive,inactive
Cc1cccc2[nH]c(-c3ccc(-c4cccc(NC(=O)c5cncn5C)c4)s3)nc12,16%,13%,-5,103% (active),inactive,inactive,inactive,inactive
O=C(NCC1CC1)C1CCN(C(c2ccc(Cl)cc2)c2ccc(Cl)cc2)CC1,95% (active),3%,1,99% (active),inactive,inactive,inactive,inactive
O=C(CSc1nc(-c2ccccc2Cl)ns1)Nc1ccc2c(c1)OCO2,77% (active),-8%,-5,93% (active),inactive,inactive,inactive,inactive
Nc1nonc1-c1nc2c(-c3cccc(Cl)c3)nccc2n1CCCNC(=O)Cc1ccc(Cl)cc1,92% (active),-4%,-2,94% (active),inactive,inactive,inactive,inactive
COc1ccc(CNC2Cc3ccccc3C2)cc1-c1cccc(S(=O)(=O)NCCN2CCCC2)c1,61% (active),48%,-3,98% (active),inactive,inactive,inactive,inactive
c1cncc(CCNCc2ccc(-c3ccc(CNC4Cc5ccccc5C4)cc3)cc2)c1,29%,32%,1,92% (active),inactive,inactive,inactive,inactive
CN(C)C(=O)O[C@@H]1CN[C@H](C#Cc2cc3ncnc(Nc4ccc5c(cnn5Cc5cccc(F)c5)c4)c3s2)C1,68% (active),0%,7,97% (active),inactive,inactive,inactive,inactive
CN(C)CCCOc1cc(NC(=O)Nc2ccc(-c3ccncc3)c3ccccc23)ccc1I,97% (active),46%,1,101% (active),inactive,inactive,inactive,inactive
CS(=O)(=O)N(c1cccc(F)c1)c1cc(C(=O)N[C@@H](Cc2ccccc2)[C@H](O)CNCc2cccc(C(F)(F)F)c2)cc(N2CCCC2=O)c1,92% (active),14%,1,98% (active),inactive,inactive,inactive,inactive
COc1ccc2nc(-c3ccc(C(=O)NCCCN4CCN(c5cc(Cl)ccc5OC)CC4)cc3)[nH]c2c1,53% (active),-2%,1,97% (active),inactive,inactive,inactive,inactive
CCN(c1cc(C)nc(Nc2ccc(Cl)cc2)n1)[C@H]1CCN(Cc2ccccc2)C1,31%,46%,2,94% (active),inactive,inactive,inactive,inactive
Cc1cc(N(C)C)nc(Nc2ccc(NC(=O)c3ccccc3C)cc2)n1,16%,-5%,-2,93% (active),inactive,inactive,inactive,inactive
c1cc(C2=N[C@H]3CCCC[C@@H]3N2)ccc1OCCCCCOc1ccc(C2=N[C@@H]3CCCC[C@H]3N2)cc1,23%,80% (active),-5,101% (active),inactive,inactive,inactive,inactive
COc1ccc(C=NNc2cc(C)nc3ccc(C)cc23)c2ccccc12,55% (active),28%,4,94% (active),inactive,inactive,inactive,inactive
CCC(C)c1ccc(NC(=O)Nc2ccnc3ccccc23)cc1 (stereo not given),42%,27%,-2,98% (active),inactive,inactive,inactive,inactive
CN1CCCN(Cc2cccc(-c3ccc(NC(=O)c4ccc(Cl)cc4)cc3)c2)CC1,35%,31%,-5,97% (active),inactive,inactive,inactive,inactive
CC(C)N1CCC(N(Cc2ccc(-c3ccc(C(F)(F)F)cc3)cc2)C(=O)CCCn2c(CCc3cccc(F)c3F)nc(=O)c3ccccc32)CC1,60% (active),45%,-5,89% (active),inactive,inactive,inactive,inactive
CC(=O)c1cccc(NC(=O)NC2CCN(CCCCCNC(=O)/C=C/c3ccc(Cl)c(Cl)c3)CC2)c1,1%,7%,1,94% (active),inactive,inactive,inactive,inactive
